The sample as a whole holds a higher share of hits than the screen did.
STK33 inh: human STK33 kinase inhibition; Q9BYT3; ADP-Glo luminescence, MBP substrate; inhibition, % at 12.5 µM; hit rate 0.44% among 27,000; in the data active = inhibition above about 20%; inconclusive = no clear call, values can overlap the other calls
mut p53 react: mutant p53 pathway reactivation; activation, % at 9.98 µM; SW480 PUMA-promoter luciferase; hit rate 1.5% among 28,000; AID 624151; in the data active = activation above about 52%; inconclusive = no clear call, values can overlap the other calls
ID4 SMM: binds human ID4 protein on microarray; P47928; small molecule microarray, Flag-ID4 binding, fluorescence F/B; calls only; hit rate 1.2% among 31,000; call rule not given here;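 also: a binder raises fluorescence above local background on the spot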
NOMO-1 viab: STK33 inhibitor candidate reducing NOMO-1 cell viability. AID 2330. hit rate 7.5% among 37,000. NOMO-1 AML viability, CellTiter-Glo luminescence, 72 h. inhibition, % (no concentration beside the values); in the data active = inhibition above about 80%; inconclusive = no clear call, values can overlap the other calls
* marks the source's active call; other numbers are inactive results; i = inactive; ? = inconclusive; . = no result shown; + = active, no number; ! = not active in a repeat.

SMILES	STK33 inh	mut p53 react	ID4 SMM	NOMO-1 viab
COc1ccccc1C(=O)NCCCn1cc(Br)c(C)n1	-2	-6	i	-6
CCC(=O)N(C)C[C@H]1Oc2ncc(-c3ccc(F)cc3)cc2C(=O)N([C@H](C)CO)C[C@H]1C	.	.	i	.
CNC[C@H]1Oc2c(NC(=O)NC3CCCCC3)cccc2C(=O)N([C@H](C)CO)C[C@H]1C	.	-3	i	-3
Cc1nc2sc3c(c2c2nnc(SCC(=O)c4ccccc4)n12)CCCC3	.	.	.	-12
COc1ccc(NC(=O)N(C)C[C@@H]2Oc3ccc(N(C)C)cc3C(=O)N([C@H](C)CO)C[C@H]2C)cc1	.	3	.	25
CC1=CCC(C(=O)O)C(C(=O)Nc2ccccc2NC(=O)c2ccc(C(F)(F)F)cc2)C1 (stereo unspecified)	-2	108*	i	46
C[C@H](CO)N1C[C@H](C)[C@@H](CN(C)Cc2ccccc2)Oc2c(NC(=O)Nc3ccc(C(F)(F)F)cc3)cccc2C1=O	.	.	.	115*
COC(=O)CNS(=O)(=O)c1ccccc1[N+](=O)[O-]	-2	-5	i	112*
C[C@H]1CN([C@@H](C)CO)C(=O)c2cccc(NC(=O)Nc3ccc(C(F)(F)F)cc3)c2O[C@@H]1CN(C)Cc1ccc(C(F)(F)F)cc1	.	.	.	113*
CSc1ccc2c(c1)C(N1CCN(C)CC1)Cc1ccccc1S2 (stereo unspecified)	0	.	i	143*!
C[C@H]1CN([C@@H](C)CO)C(=O)c2cc(NS(=O)(=O)c3cccs3)ccc2O[C@H]1CN(C)Cc1ccc(C(=O)Nc2ccccc2N)cc1	.	.	.	71
CC(=O)c1cn(CC(=O)Nc2ccccc2)c2ccccc12	2	-8	i	19
C=C1CC[C@@H](C)[C@](C)(CCc2ccoc2)C/C=C\C=C/1C(=O)O	-1	9	.	10
COc1cc2ncnc(Nc3cccc(Br)c3)c2cc1OC	0	16	.	-3
S=c1[nH]nc(Cc2ccsc2)n1Cc1ccccc1	.	.	.	9
O=C(CSc1nc2cc3ccccc3cc2[nH]1)Nc1ccccc1Cl	3	-33	i	108*
Cc1c(C(=O)Sc2ccccc2)sc2nc(C(F)(F)F)nn12	.	-4	i	.
Clc1ccccc1/C=C/C=Nc1ccc(N2CCOCC2)cc1	.	.	.	122*
CCc1ccccc1OCC(=O)Nc1cc(OC)ccc1OC	0	93*	i	41
C[C@@H]1CN([C@@H](C)CO)C(=O)c2cc(NS(=O)(=O)c3ccc(Cl)cc3)ccc2O[C@H]1CN(C)Cc1ccc(Oc2ccccc2)cc1	.	.	.	109*
CS(=O)(=O)N(CC(=O)Nc1ccccc1-c1ccccc1)c1cccc(C(F)(F)F)c1	-1	-18	i	26
COc1cc(S(=O)(=O)n2cnc3ccccc32)c(OC)cc1Cl	4	-2	i	84*
C[C@H]1CN([C@@H](C)CO)C(=O)c2cc(NC(=O)Nc3ccc(F)cc3)ccc2O[C@H]1CN(C)Cc1ccncc1	-4	-46	i	100*
C[C@H]1CN([C@@H](C)CO)C(=O)Cc2cc(N(C)C)ccc2O[C@@H]1CN(C)Cc1ccc(C(=O)Nc2ccccc2N)cc1	.	.	.	140*
O=C1O[C@H](c2ccccc2)[C@H](c2ccccc2)N2[C@H]1[C@@H](C(=O)N1CCN(c3ncccn3)CC1)[C@]1(C(=O)Nc3ccc(C#CCCO)cc31)[C@H]2c1ccccc1OCCO	24*	.	i	.
C/C=C/C=C/C(=O)O[C@@H]1C=C(CO)[C@](O)(CO)[C@@]2(C)CCCC(C)(C)[C@H]12	-2	4	i	63
C[C@@H]1CN([C@H](C)CO)C(=O)c2cccc(NC(=O)CCCCCC(=O)Nc3ccccc3N)c2O[C@@H]1CN(C)C	.	.	.	29
C[C@H]1CN([C@@H](C)CO)C(=O)c2cccc(NS(=O)(=O)c3ccc(F)cc3)c2O[C@@H]1CN(C)Cc1ccc(C(=O)Nc2ccccc2N)cc1	.	.	.	94*
C[C@@H]1CN([C@H](C)CO)C(=O)c2cc(C#C[C@@H](C)O)cnc2O[C@H]1CN(C)C(=O)c1ccccc1	.	-3	.	.
